From PubChem BioAssay (NCI)
About 83,000 compounds went through this panel and 20% of them were active in at least one assay; those are over-represented in the sample as a whole.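 Step 1: grow cells in 96-well plates. Step 2: add test compound at a single concentration. Step 3: incubate 48 h. Step 4: record percent growth.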 Unmarked numbers belong to inactive results. Calls of active or inactive are those of the source. The calls were made as follows: active = growth percent below 10; inactive = the rest.

Columns and labels:
Test in all cases: NCI-60 one-dose screen, 48 h (100 = growth as untreated, 0 = no growth, -100 = all killed)
Settings in all cases: 10 µM unless noted
NCI-H23 lung = test system: NCI-H23 lung
NCI-H226 lung = test system: NCI-H226 lung
NCI-H322M lung = test system: NCI-H322M lung
HOP-62 NSCLC = test system: HOP-62 NSCLC
NCI-H460 lung = test system: NCI-H460 lung
HOP-92 NSCLC = test system: HOP-92 NSCLC
NCI-H522 lung = test system: NCI-H522 lung
A549/ATCC NSCLC = test system: A549/ATCC NSCLC
786-0 renal = test system: 786-0 renal
COLO 205 colon = test system: COLO 205 colon
DU-145 prostate = test system: DU-145 prostate
K-562 leukemia = test system: K-562 leukemia
MALME-3M melanoma = test system: MALME-3M melanoma
MDA-MB-231 breast = test system: MDA-MB-231 breast
RXF 393 renal = test system: RXF 393 renal
SF-268 CNS = test system: SF-268 CNS
SF-539 CNS = test system: SF-539 CNS
UACC-257 melanoma = test system: UACC-257 melanoma
M14 melanoma = test system: M14 melanoma

SMILES: CCc1ccc(-c2ccc(NC3CCCCCC3)nn2)cc1S(N)(=O)=O
- growth (NCI-H23 lung): 106%
- growth (NCI-H226 lung): 104%
- growth (NCI-H322M lung): 110%
- growth (HOP-62 NSCLC): 120%
- growth (NCI-H460 lung): 104%
- growth (HOP-92 NSCLC): 94.2%
- growth (NCI-H522 lung): 87.7%
- growth (A549/ATCC NSCLC): 98.2%
- growth (786-0 renal): 103%
- growth (COLO 205 colon): 115%
- growth (DU-145 prostate): 114%
- growth (K-562 leukemia): 112%
- growth (MALME-3M melanoma): 104%
- growth (MDA-MB-231 breast): 109%
- growth (RXF 393 renal): 115%
- growth (SF-268 CNS): 117%
- growth (SF-539 CNS): 98.9%
- growth (UACC-257 melanoma): 100%
- growth (M14 melanoma): 104%

SMILES: Cn1nc(C(F)(F)F)cc1-c1cc(Cl)c(OCc2ccc(Cl)cc2)c(-c2ccc(Cl)c(C(F)(F)F)c2)c1O
- growth (NCI-H23 lung): 4.69% (active)
- growth (NCI-H226 lung): -13.3% (active)
- growth (NCI-H322M lung): 9.05% (active)
- growth (HOP-62 NSCLC): -28.6% (active)
- growth (NCI-H460 lung): 0.354% (active)
- growth (HOP-92 NSCLC): -25.8% (active)
- growth (NCI-H522 lung): 1.3% (active)
- growth (A549/ATCC NSCLC): 13.2%
- growth (786-0 renal): -4.08% (active)
- growth (COLO 205 colon): -78.6% (active)
- growth (DU-145 prostate): 11.5%
- growth (K-562 leukemia): 8.16% (active)
- growth (MALME-3M melanoma): -26.5% (active)
- growth (MDA-MB-231 breast): -21.8% (active)
- growth (RXF 393 renal): -17.6% (active)
- growth (SF-268 CNS): 2.82% (active)
- growth (SF-539 CNS): -12.5% (active)
- growth (UACC-257 melanoma): 1.55% (active)
- growth (M14 melanoma): -13.5% (active)

SMILES: CCOC(=O)c1c(NC(=O)c2ccccc2)sc2c(O)c(CN(CC)CC)ccc12
- growth (NCI-H23 lung): 2.37% (active)
- growth (NCI-H226 lung): -21.7% (active)
- growth (NCI-H322M lung): 50.6%
- growth (HOP-62 NSCLC): -17.2% (active)
- growth (NCI-H460 lung): 4.01% (active)
- growth (HOP-92 NSCLC): 46.3%
- growth (NCI-H522 lung): -45.3% (active)
- growth (A549/ATCC NSCLC): 11.4%
- growth (786-0 renal): 18.5%
- growth (COLO 205 colon): -74.7% (active)
- growth (DU-145 prostate): -26.9% (active)
- growth (K-562 leukemia): 7.52% (active)
- growth (MALME-3M melanoma): 38.1%
- growth (MDA-MB-231 breast): 1.41% (active)
- growth (RXF 393 renal): -27.4% (active)
- growth (SF-268 CNS): 4.48% (active)
- growth (SF-539 CNS): 6.42% (active)
- growth (UACC-257 melanoma): 51%
- growth (M14 melanoma): 14.4%

SMILES: CCCC(CCC)NCC(O)c1cc(-c2ccc(C(F)(F)F)cc2)nc(C(F)(F)F)c1 (stereo unspecified)
- growth (NCI-H23 lung): -59.4% (active)
- growth (NCI-H226 lung): -69.5% (active)
- growth (NCI-H322M lung): 0.686% (active)
- growth (HOP-62 NSCLC): -64.8% (active)
- growth (NCI-H460 lung): -60.1% (active)
- growth (HOP-92 NSCLC): -71.5% (active)
- growth (NCI-H522 lung): -77.5% (active)
- growth (A549/ATCC NSCLC): -59.6% (active)
- growth (786-0 renal): -61.5% (active)
- growth (COLO 205 colon): -83.5% (active)
- growth (DU-145 prostate): -26.2% (active)
- growth (K-562 leukemia): -51.1% (active)
- growth (MALME-3M melanoma): -63.7% (active)
- growth (MDA-MB-231 breast): -66.9% (active)
- growth (RXF 393 renal): -97% (active)
- growth (SF-268 CNS): -40.5% (active)
- growth (SF-539 CNS): -72.2% (active)
- growth (UACC-257 melanoma): -76.9% (active)
- growth (M14 melanoma): -74.8% (active)

SMILES: CC1=NC(c2ccc(Cl)cc2)C2=C(N1)/C(=C/c1ccc(Cl)cc1)CCC2 (stereo unspecified)
- growth (NCI-H23 lung): 81.8%
- growth (NCI-H226 lung): 113%
- growth (NCI-H322M lung): 94.5%
- growth (HOP-62 NSCLC): 106%
- growth (NCI-H460 lung): 99.4%
- growth (HOP-92 NSCLC): 86.4%
- growth (NCI-H522 lung): 98.6%
- growth (A549/ATCC NSCLC): 89%
- growth (786-0 renal): 92.7%
- growth (COLO 205 colon): 99%
- growth (DU-145 prostate): 105%
- growth (K-562 leukemia): 76.6%
- growth (MALME-3M melanoma): 96.4%
- growth (MDA-MB-231 breast): 107%
- growth (RXF 393 renal): 90.8%
- growth (SF-268 CNS): 99.3%
- growth (SF-539 CNS): 103%
- growth (UACC-257 melanoma): 93.7%
- growth (M14 melanoma): 65.3%

SMILES: Brc1ccccc1Cn1c(-c2cncs2)nc2ccccc21
- growth (NCI-H23 lung): 85.4%
- growth (NCI-H226 lung): 70.5%
- growth (NCI-H322M lung): 86.6%
- growth (HOP-62 NSCLC): 76%
- growth (NCI-H460 lung): 80.8%
- growth (HOP-92 NSCLC): 0.748% (active)
- growth (NCI-H522 lung): 66.8%
- growth (A549/ATCC NSCLC): 82.7%
- growth (786-0 renal): 90.6%
- growth (COLO 205 colon): 84.9%
- growth (DU-145 prostate): 98.4%
- growth (K-562 leukemia): 74.6%
- growth (MALME-3M melanoma): 98%
- growth (MDA-MB-231 breast): 71.2%
- growth (RXF 393 renal): 97.6%
- growth (SF-268 CNS): 92.1%
- growth (SF-539 CNS): 88.5%
- growth (UACC-257 melanoma): 96%
- growth (M14 melanoma): 92.9%

SMILES: NC(=S)N/N=C(/c1cccs1)C1CC1
- growth (NCI-H23 lung): 101%
- growth (NCI-H226 lung): 90.5%
- growth (NCI-H322M lung): 93%
- growth (HOP-62 NSCLC): 91.8%
- growth (NCI-H460 lung): 106%
- growth (HOP-92 NSCLC): 107%
- growth (NCI-H522 lung): 87.4%
- growth (A549/ATCC NSCLC): 63.6%
- growth (786-0 renal): 105%
- growth (COLO 205 colon): 105%
- growth (DU-145 prostate): 105%
- growth (K-562 leukemia): 69.3%
- growth (MALME-3M melanoma): 96%
- growth (MDA-MB-231 breast): 91.4%
- growth (RXF 393 renal): 102%
- growth (SF-268 CNS): 99.4%
- growth (SF-539 CNS): 95.7%
- growth (UACC-257 melanoma): 39.4%
- growth (M14 melanoma): 71.3%

SMILES: N=c1n(Cc2ccccc2)c(N)cc(=O)n1Cc1ccccc1
- growth (NCI-H23 lung): 12.7%
- growth (NCI-H226 lung): 5.6% (active)
- growth (NCI-H322M lung): 26.5%
- growth (HOP-62 NSCLC): 26.7%
- growth (NCI-H460 lung): -25% (active)
- growth (HOP-92 NSCLC): 99.5%
- growth (NCI-H522 lung): 10.1%
- growth (A549/ATCC NSCLC): -47.2% (active)
- growth (786-0 renal): 19.2%
- growth (COLO 205 colon): 66.8%
- growth (DU-145 prostate): -19.6% (active)
- growth (K-562 leukemia): 21%
- growth (MALME-3M melanoma): 23.3%
- growth (MDA-MB-231 breast): 83%
- growth (RXF 393 renal): -15.5% (active)
- growth (SF-268 CNS): 2.59% (active)
- growth (SF-539 CNS): 12.5%
- growth (UACC-257 melanoma): 43.8%
- growth (M14 melanoma): 84.6%

SMILES: CC(=O)O[C@H]1[C@H](CC#CC#CC[C@@H]2C[C@]3(C)[C@H]4CC=C5[C@H]6[C@@H](C)[C@H](C)CC[C@]6(C(=O)NCCN(CCN)CCN)CC[C@@]5(C)[C@]4(C)CC[C@H]3C(C)(C)[C@H]2OC(C)=O)C[C@]2(C)[C@H]3CC=C4[C@H]5[C@@H](C)[C@H](C)CC[C@]5(C(=O)NCCN(CCN)CCN)CC[C@@]4(C)[C@]3(C)CC[C@H]2C1(C)C
- growth (NCI-H23 lung): 11.9%
- growth (NCI-H226 lung): 69.5%
- growth (NCI-H322M lung): 63.3%
- growth (HOP-62 NSCLC): 87.1%
- growth (NCI-H460 lung): 80.5%
- growth (HOP-92 NSCLC): 48.6%
- growth (NCI-H522 lung): 15.2%
- growth (A549/ATCC NSCLC): 43%
- growth (786-0 renal): 82.8%
- growth (COLO 205 colon): 78%
- growth (DU-145 prostate): 86%
- growth (K-562 leukemia): 18.3%
- growth (MALME-3M melanoma): 67.8%
- growth (MDA-MB-231 breast): 59.6%
- growth (RXF 393 renal): 57.9%
- growth (SF-268 CNS): 87.1%
- growth (SF-539 CNS): 84.2%
- growth (UACC-257 melanoma): 96%
- growth (M14 melanoma): 63.1%
